Targets with a hit are over-represented here; the source holds about 7,900 in all. About 0.6% of all pairs of compound and target were hits. Unmarked numbers belong to inactive results.
compound: C[C@@H]1COCCN1C2=NC(=NC(=C2)C3(CC3)S(=O)(=O)C)C4=C5C=CNC5=CC=C4; assay: log2 fold change, soluble protein after heating vs DMSO (PISA); higher = thermal stabilisation; K562 cells, 10 uM, 30 min; active = over 0.2 and 3.5 SD of the protein, either way, in both replicates (recomputed)
Procedure, shortened: (§1)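 Quantification of soluble protein used TMTpro 16plex LC-MS/MS, with channel sums equalised. Samples were the supernatant after 21,000xg for 90 min of pooled aliquots from K562 cells (2×10^6 cells/mL) treated with 10 μM compound for 30 min, heated for 3 min over 48°C-58°C, and extracted in PBS with 0.5% NP-40 at 4°C. Values, from duplicates, describe thermal stability against control samples on a log2 fold-change scale.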

Chain of UniProt Q9UKG1 (Q9UKG1 whole entry, looked up): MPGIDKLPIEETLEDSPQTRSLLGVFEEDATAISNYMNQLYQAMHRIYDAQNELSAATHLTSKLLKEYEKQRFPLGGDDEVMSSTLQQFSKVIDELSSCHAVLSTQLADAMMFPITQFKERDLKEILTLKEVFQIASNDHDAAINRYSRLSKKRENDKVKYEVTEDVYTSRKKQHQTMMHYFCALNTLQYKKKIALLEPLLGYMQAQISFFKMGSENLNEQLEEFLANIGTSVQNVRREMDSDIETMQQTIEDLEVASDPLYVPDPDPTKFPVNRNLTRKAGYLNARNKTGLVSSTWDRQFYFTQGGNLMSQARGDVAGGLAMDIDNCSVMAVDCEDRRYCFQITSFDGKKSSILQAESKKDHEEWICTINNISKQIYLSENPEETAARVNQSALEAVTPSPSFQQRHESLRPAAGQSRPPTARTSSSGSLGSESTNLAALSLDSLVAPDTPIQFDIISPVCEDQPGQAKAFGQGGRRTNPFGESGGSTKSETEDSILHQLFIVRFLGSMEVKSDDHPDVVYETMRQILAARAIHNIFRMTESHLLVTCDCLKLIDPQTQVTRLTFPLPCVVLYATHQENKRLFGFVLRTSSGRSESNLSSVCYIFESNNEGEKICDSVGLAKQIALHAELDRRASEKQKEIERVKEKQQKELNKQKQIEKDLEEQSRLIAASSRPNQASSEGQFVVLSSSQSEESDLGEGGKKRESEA
Chain of UniProt O15440 (O15440 whole entry, looked up): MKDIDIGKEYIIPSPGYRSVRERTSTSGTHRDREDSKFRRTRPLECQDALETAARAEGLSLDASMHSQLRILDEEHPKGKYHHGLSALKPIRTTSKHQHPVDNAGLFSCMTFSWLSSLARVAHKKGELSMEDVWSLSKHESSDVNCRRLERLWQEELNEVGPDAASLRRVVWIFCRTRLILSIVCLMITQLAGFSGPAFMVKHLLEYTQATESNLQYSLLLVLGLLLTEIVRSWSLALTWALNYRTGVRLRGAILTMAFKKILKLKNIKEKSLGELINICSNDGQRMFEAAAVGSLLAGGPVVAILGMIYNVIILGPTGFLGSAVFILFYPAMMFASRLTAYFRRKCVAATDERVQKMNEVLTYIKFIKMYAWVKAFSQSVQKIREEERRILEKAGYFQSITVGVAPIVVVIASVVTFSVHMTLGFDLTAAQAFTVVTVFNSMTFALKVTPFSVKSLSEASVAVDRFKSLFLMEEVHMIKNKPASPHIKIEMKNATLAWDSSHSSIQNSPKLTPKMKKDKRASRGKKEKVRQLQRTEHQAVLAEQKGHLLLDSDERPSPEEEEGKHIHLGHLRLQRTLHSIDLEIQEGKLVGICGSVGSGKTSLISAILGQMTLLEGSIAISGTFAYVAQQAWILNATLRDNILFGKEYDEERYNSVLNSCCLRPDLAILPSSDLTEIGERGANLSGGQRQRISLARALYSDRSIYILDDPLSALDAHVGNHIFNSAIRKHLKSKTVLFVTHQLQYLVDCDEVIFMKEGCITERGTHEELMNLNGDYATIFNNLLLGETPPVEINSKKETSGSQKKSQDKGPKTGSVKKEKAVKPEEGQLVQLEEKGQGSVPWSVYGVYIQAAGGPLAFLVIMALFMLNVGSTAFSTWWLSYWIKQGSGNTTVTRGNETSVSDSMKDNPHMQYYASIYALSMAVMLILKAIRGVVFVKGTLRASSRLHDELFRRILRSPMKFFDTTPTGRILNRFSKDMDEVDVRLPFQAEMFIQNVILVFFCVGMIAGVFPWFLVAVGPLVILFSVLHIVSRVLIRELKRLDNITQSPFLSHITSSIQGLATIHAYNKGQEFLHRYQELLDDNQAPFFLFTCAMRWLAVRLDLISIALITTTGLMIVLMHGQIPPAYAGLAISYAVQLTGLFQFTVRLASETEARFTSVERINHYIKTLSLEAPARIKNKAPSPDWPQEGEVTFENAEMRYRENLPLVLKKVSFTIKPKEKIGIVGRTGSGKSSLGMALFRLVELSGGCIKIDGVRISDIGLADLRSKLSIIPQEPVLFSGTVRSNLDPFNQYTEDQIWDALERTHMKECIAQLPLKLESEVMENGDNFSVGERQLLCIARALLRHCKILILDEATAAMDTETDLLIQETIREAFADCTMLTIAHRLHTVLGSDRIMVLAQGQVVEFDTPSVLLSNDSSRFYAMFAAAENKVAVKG
Chain of UniProt P54709 (P54709 whole entry, looked up): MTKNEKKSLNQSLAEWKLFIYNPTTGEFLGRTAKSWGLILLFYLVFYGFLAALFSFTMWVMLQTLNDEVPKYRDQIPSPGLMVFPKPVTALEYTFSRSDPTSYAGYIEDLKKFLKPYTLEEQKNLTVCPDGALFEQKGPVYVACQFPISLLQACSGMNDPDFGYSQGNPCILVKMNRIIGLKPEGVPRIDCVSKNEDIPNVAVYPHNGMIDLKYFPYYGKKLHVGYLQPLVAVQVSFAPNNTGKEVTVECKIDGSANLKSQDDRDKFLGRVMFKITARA
Chain of UniProt Q92685 (Q92685 whole entry, looked up): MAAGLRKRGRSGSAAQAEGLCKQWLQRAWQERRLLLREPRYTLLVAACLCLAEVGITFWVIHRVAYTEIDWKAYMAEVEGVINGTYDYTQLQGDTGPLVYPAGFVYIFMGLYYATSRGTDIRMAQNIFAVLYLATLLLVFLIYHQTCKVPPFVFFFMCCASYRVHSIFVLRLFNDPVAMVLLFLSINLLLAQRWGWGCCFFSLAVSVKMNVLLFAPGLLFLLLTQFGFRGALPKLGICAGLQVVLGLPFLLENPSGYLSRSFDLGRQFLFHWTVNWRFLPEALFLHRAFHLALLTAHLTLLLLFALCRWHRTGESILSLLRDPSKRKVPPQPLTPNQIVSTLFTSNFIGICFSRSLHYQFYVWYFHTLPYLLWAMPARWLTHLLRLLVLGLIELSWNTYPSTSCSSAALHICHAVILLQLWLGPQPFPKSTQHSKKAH
Chain of UniProt P33121 (P33121 whole entry, looked up): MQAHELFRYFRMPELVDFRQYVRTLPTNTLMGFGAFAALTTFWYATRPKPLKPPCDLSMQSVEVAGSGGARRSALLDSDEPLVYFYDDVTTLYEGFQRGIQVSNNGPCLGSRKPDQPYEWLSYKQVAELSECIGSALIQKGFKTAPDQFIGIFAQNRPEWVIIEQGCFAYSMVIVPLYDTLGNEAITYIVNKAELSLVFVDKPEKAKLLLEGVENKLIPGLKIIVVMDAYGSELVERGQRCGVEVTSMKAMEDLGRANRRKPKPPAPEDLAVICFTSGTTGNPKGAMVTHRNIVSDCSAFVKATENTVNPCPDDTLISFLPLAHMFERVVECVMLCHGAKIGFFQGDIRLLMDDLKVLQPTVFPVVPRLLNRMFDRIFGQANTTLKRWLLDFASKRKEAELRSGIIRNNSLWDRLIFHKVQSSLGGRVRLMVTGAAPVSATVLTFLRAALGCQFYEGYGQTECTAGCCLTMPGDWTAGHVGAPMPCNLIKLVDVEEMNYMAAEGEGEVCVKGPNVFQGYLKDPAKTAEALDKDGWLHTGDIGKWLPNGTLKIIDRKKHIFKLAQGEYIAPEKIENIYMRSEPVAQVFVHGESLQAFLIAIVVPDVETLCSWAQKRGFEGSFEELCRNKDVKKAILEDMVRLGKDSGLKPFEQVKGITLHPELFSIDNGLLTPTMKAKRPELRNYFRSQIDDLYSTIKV
Chain of UniProt Q9Y3D8 (Q9Y3D8 whole entry, looked up): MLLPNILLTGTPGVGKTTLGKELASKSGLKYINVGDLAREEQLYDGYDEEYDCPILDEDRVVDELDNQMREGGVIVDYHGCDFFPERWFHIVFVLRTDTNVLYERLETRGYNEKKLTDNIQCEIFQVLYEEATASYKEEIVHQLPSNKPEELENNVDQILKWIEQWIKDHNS
Chain of UniProt Q66PJ3 (Q66PJ3 whole entry, looked up): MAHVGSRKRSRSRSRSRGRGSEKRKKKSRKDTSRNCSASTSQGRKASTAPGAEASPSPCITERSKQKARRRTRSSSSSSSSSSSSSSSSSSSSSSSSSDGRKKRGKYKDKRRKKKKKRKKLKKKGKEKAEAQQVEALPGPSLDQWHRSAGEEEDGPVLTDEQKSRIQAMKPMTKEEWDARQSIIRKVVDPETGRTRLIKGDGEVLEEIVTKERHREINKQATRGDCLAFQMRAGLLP
Chain of UniProt Q9ULC5 (Q9ULC5 whole entry, looked up): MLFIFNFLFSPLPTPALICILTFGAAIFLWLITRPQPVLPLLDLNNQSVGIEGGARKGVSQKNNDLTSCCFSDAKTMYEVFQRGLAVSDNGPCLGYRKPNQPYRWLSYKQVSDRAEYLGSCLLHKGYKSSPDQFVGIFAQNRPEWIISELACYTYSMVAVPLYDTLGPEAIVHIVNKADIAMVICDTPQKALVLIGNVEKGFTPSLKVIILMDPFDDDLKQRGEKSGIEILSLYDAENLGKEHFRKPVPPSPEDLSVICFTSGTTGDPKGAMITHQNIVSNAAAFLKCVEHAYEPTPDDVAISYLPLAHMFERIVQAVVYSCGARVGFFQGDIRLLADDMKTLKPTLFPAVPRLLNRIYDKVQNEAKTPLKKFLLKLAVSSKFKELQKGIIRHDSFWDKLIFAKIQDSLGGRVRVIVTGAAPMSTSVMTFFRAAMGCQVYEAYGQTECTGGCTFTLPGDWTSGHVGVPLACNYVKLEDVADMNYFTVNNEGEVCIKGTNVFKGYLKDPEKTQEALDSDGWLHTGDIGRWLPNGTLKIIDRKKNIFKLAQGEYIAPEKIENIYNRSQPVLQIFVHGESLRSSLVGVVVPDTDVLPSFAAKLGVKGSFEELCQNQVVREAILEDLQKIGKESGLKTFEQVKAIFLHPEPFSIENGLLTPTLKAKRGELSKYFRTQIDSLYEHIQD
Chain of UniProt P18085 (P18085 whole entry, looked up): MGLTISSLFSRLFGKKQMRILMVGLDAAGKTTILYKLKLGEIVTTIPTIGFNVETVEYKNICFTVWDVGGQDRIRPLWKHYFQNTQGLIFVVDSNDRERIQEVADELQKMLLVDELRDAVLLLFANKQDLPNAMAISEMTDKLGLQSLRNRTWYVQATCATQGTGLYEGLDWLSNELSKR
Chain of UniProt Q8WUW1 (Q8WUW1 whole entry, looked up): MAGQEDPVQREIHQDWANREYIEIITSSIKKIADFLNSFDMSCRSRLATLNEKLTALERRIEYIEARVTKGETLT

Target | log2 fold change
ACSL5 isoform 3 (UniProt Q9ULC5) | 0.11
ADK (UniProt P55263) | 0.034
ATP1B3 (UniProt P54709) | 0.027
BCCIP isoform 2 (UniProt Q9P287) | 0
ANKZF1 (UniProt Q9H8Y5) | -0.135
BRD8 isoform 2 (UniProt Q9H0E9) | -0.11
ALDH18A1 (UniProt P54886) | -0.13
AARSD1 isoform 3 (UniProt Q9BTE6) | 0.012
BRK1 isoform 2 (UniProt Q8WUW1) | 0.11
BST2 (UniProt Q10589) | 0.006
ATP6V1H (UniProt Q9UI12) | 0.019
ACACB (UniProt O00763) | -0.13
AHSA1 (UniProt O95433) | 0.058
ARL6IP4 (UniProt Q66PJ3) | 0.036
ABITRAM (UniProt Q9NX38) | 0.1
ABCC5 (UniProt O15440) | 0.031
BCAP29 isoform 2 (UniProt Q9UHQ4) | 0.061
ASH2L (UniProt Q9UBL3) | 0.046

Target | log2 fold change
ALG5 (UniProt Q9Y673) | 0.06
BCL9L (UniProt Q86UU0) | 0.018
APPL1 (UniProt Q9UKG1) | -0.078
AFDN isoform 5 (UniProt P55196) | 0.04
ALDH9A1 isoform 3 (UniProt P49189) | 0.027
ACSL1 (UniProt P33121) | 0.017
ACADM isoform 2 (UniProt P11310) | 0.018
AKR1C2 (UniProt P52895) | -0.159
ALG3 (UniProt Q92685) | 0.001
AKR1C3 (UniProt P42330) | -0.009
ARL6IP6 (UniProt Q8N6S5) | 0.017
AK6 (UniProt Q9Y3D8) | 0.175
APOB (UniProt P04114) | 0.083
BLVRB (UniProt P30043) | 0.036
ATP6AP1 (UniProt Q15904) | -0.161
ATP1A4 (UniProt Q13733) | -0.067
ARF4 (UniProt P18085) | 0.122
BZW1 isoform 3 (UniProt Q7L1Q6) | 0.007

compound: C[C@H](C1=CC=C(C=C1)C(=O)NC2=C3C=CNC3=NC=C2)N; assay: as above
Procedure, shortened: as §1

Target | log2 fold change
ACSL5 isoform 3 (UniProt Q9ULC5) | 0.009
ADK (UniProt P55263) | -0.105
ATP1B3 (UniProt P54709) | -0.152
BCCIP isoform 2 (UniProt Q9P287) | 0.062
ANKZF1 (UniProt Q9H8Y5) | 0.174
BRD8 isoform 2 (UniProt Q9H0E9) | 0.042
ALDH18A1 (UniProt P54886) | -0.036
AARSD1 isoform 3 (UniProt Q9BTE6) | 0.013
BRK1 isoform 2 (UniProt Q8WUW1) | -0.276
BST2 (UniProt Q10589) | -0.055
ATP6V1H (UniProt Q9UI12) | 0.003
ACACB (UniProt O00763) | 0.341
AHSA1 (UniProt O95433) | -0.026
ARL6IP4 (UniProt Q66PJ3) | -0.093
ABITRAM (UniProt Q9NX38) | -0.011
ABCC5 (UniProt O15440) | 0.088
BCAP29 isoform 2 (UniProt Q9UHQ4) | -0.005
ASH2L (UniProt Q9UBL3) | 0.058

Target | log2 fold change
ALG5 (UniProt Q9Y673) | -0.065
BCL9L (UniProt Q86UU0) | -0.002
APPL1 (UniProt Q9UKG1) | 0.034
AFDN isoform 5 (UniProt P55196) | -0.094
ALDH9A1 isoform 3 (UniProt P49189) | -0.042
ACSL1 (UniProt P33121) | -0.024
ACADM isoform 2 (UniProt P11310) | -0.073
AKR1C2 (UniProt P52895) | 0.219
ALG3 (UniProt Q92685) | -0.077
AKR1C3 (UniProt P42330) | -0.035
ARL6IP6 (UniProt Q8N6S5) | -0.042
AK6 (UniProt Q9Y3D8) | 0.115
APOB (UniProt P04114) | -0.203
BLVRB (UniProt P30043) | -0.081
ATP6AP1 (UniProt Q15904) | 0.146
ATP1A4 (UniProt Q13733) | -0.066
ARF4 (UniProt P18085) | -0.018
BZW1 isoform 3 (UniProt Q7L1Q6) | 0.051

From the supplement of paper PMC10849652
